Screening results (PubChem)
ALDH1A1 block = qHTS Assay for Inhibitors of Aldehyde Dehydrogenase 1 (ALDH1A1); 220,000 tested, 7.3% active; Purified ALDH1A1, NADH fluorescence, propionaldehyde substrate; Potency, µM (titrated, usually from 75.3 µM), usual class: inhibitors; Aldehyde dehydrogenase 1A1 (Homo sapiens), P00352; active means well fitted inhibition curve with a large enough effect, not every such curve was filed as active; inconclusive means small, poorly fitted or top-dose-only effect, or another doubt; inactive means no such curve, though single readings can be large or run the other way
Target sequence (P00352 whole entry, looked up): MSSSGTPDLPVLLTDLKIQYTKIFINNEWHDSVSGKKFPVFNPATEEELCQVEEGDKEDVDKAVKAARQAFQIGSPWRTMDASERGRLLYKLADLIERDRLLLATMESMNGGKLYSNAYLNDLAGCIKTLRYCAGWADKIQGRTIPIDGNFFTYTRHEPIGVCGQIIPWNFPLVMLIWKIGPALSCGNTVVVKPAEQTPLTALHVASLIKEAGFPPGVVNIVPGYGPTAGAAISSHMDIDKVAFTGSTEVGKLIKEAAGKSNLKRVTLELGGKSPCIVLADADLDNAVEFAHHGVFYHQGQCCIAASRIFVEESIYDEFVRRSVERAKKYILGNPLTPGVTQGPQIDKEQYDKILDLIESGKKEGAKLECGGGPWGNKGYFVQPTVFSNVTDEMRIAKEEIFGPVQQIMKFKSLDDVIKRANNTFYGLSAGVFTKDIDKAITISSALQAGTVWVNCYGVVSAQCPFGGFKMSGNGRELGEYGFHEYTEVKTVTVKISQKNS
G9a block = qHTS Assay for Inhibitors of Histone Lysine Methyltransferase G9a. G9a H3K9 monomethylation, AlphaScreen, 2 h. Potency, µM (series often up to 102 µM), actives largely listed as inhibitors. 350,000 tested, 8.8% active; further: nearly all actives have a fitted effect of over 75% in size
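AlphaScreen read-out: biotin-H3K9 peptide (500 nM) methylation by 20 nM enzyme with 20 uM SAM, 2 h at room temperature after 15 min compound preincubation; anti-monomethyl H3K9 antibody plus donor/acceptor beads, 10 min dark.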
miR-21 reporter = qHTS Assay for Modulators of miRNAs and/orActivators of miR-21; HeLa miR-21 FLuc reporter, luciferase, 48 h; 340,000 tested, under 10 active; Potency, µM (top dose mostly 38.3 µM), actives largely listed as activators;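 further: miR-21 action dims this reporter so a rising signal means less miR-21 action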
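Using DMEM plus 10% FBS, HeLa miR-21-FLuc cells are incubated with test compounds (final up to about 40uM) for 48 hours; firefly luciferase signal is then imaged following reagent-mediated lysis.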
Sfp inh = qHTS Assay for Inhibitors of Bacillus subtilis Sfp phosphopantetheinyl transferase (PPTase) | 4'-phosphopantetheinyl transferase ffp (Bacillus subtilis), Q9F4F7 | Biochemical Sfp PPTase activity, qHTS | 310,000 tested, 3.5% active | Potency, µM, usual class: inhibitors;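 further: the enzyme is Sfp with the accession as filed and its product quenches rhodamine fluorescence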
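Sfp 15 nM + cpd, 15 min RT; start w/ rhodamine-CoA 5 uM, BHQ-2-YbbR 12.5 uM (final); 50 mM Hepes pH 7.6, 10 mM MgCl2, 0.01% NP-40, 0.01% BSA; read 525/598 nm at 0 and 30 min.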
JMJD2E inh = qHTS Assay for Inhibitors of Human Jumonji Domain Containing 2E (JMJD2E). JMJD2E catalytic domain, FDH-coupled NADH fluorescence (FDH is formaldehyde dehydrogenase). 230,000 tested, 1.6% active. Potency, µM (titrated, usually from 57.1 µM), hits mostly inhibitors; active means well fitted inhibition curve with a large enough effect, not every such curve was filed as active; inconclusive means small, poorly fitted or top-dose-only effect, or another doubt; inactive means no such curve, though single readings can be large or run the other way; further: nearly all actives have a fitted effect of over 50% in size
Lamin A splicing = qHTS Assay for Modulators of Lamin A Splicing; HeLa LMNA splicing GFP/RFP minigene ratio, 48 h; Potency, µM (doses to about 46.1 µM), most hits filed as inhibitors; 200,000 tested, 0.01% active; AID 1487, 2009; active means well fitted inhibition curve with a large enough effect in the signal ratio, with a control signal flat, not every such curve was filed as active; inconclusive means small, poorly fitted or top-dose-only effect, or effect the other way, or a change in a side signal; the % refers to the signal ratio
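S3 HeLa cells stably expressing lamin A-EGFP splicing minigene plus DsRed2, 600 cells/well, 48 h compound exposure at 37C. Laser-scanning cytometry; analysed as GFP (500-530 nm)/RFP (575-640 nm) total intensity ratio; 0.5% DMSO vehicle.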
Large screens that a line does not name were inactive. In the library only some 13% were active in any assay of this set; here they are far more common. Unless noted, the call rests on the fitted dose curve; in most records, active means well fitted curve in the direction sought with a large enough effect; inconclusive means small, poorly fitted or top-dose-only effect, or another doubt; inactive means no such curve, though single readings can be large; an effect the other way counts as inactive or inconclusive.

COC(=O)c1cc(S(=O)(=O)N2CCC(C)CC2)ccc1F	ALDH1A1 block 28.2µM
Cc1ccc(CNC(=O)CCS(=O)(=O)c2cc3c4c(c2)CCN4C(=O)CC3)cc1	none (no result: ALDH1A1 block, Sfp inh, JMJD2E inh, Lamin A splicing)
COc1ccc(OC)c(S(=O)(=O)N2CCN(c3ncccn3)CC2)c1	none (no result: ALDH1A1 block, JMJD2E inh, Lamin A splicing)
O=C1CC(N2CCCCCC2)C(=O)N1c1ccc2c(c1)OCO2 (stereo not drawn)	ALDH1A1 block 5µM, G9a block inconclusive
O=c1c2ccccc2nc(-c2ccccc2)n1Cc1ccccc1	ALDH1A1 block 16µM, Lamin A splicing inconclusive
COC(=O)c1sc(NC(=O)c2ccco2)c(C#N)c1C	G9a block 35.5µM, Sfp inh 39.8µM (no result: ALDH1A1 block, Lamin A splicing)
O=C1c2ccccc2S(=O)(=O)N1CC1CC(c2ccccc2Cl)=NO1 (stereo not drawn)	ALDH1A1 block 12.6µM
CSCCC(=O)N1CCCC(N(C)CCc2ccccc2)C1 (stereo not drawn)	none (no result: ALDH1A1 block, JMJD2E inh, Lamin A splicing)
COCCNCCOc1ccccc1-c1ccccc1	G9a block 10µM, Sfp inh 50µM, JMJD2E inh inconclusive
CC(=O)Nc1cccc(NS(=O)(=O)c2cc3c4c(c2)CCN4C(=O)CC3)c1	none (no result: ALDH1A1 block, miR-21 reporter, Sfp inh, JMJD2E inh, Lamin A splicing)
COc1cccc(C2C(=O)c3ccccc3C2=O)c1	G9a block 50µM
Cc1ccc(-c2csc(NCCn3c(-c4ccncc4)nc4ccccc43)n2)cc1	G9a block 20µM (no result: ALDH1A1 block, JMJD2E inh, Lamin A splicing)
O=C(/C=C/c1ccco1)Nc1nc(-c2ccccc2)cs1	G9a block inconclusive, Lamin A splicing inconclusive
Cc1cc(NS(=O)(=O)c2ccc(NC(=S)NC(=O)c3cccc(S(=O)(=O)N(C)C)c3)cc2)no1	ALDH1A1 block inconclusive, G9a block 35.5µM
COc1ccc2oc(=O)c(C(=O)N3CCN(C(=O)c4ccco4)CC3)cc2c1	G9a block 17.8µM (no result: ALDH1A1 block, JMJD2E inh, Lamin A splicing)
O=C(c1cc(-c2cccc(O)c2)on1)N1CCCC1	G9a block 50.1µM (no result: ALDH1A1 block, JMJD2E inh, Lamin A splicing)
O=C(NCCc1ccc(Cl)cc1)C1CCCN1C(=O)Nc1ccccc1 (stereo not drawn)	none (no result: ALDH1A1 block, JMJD2E inh, Lamin A splicing)
CN1CCN(c2nc3c(c(=O)n(C)c(=O)n3C)n2Cc2ccccc2F)CC1	none (no result: ALDH1A1 block, G9a block, JMJD2E inh, Lamin A splicing)
Cc1cc(C)c(C#N)c(OCC(=O)c2ccc(Br)cc2)n1	ALDH1A1 block inconclusive (no result: G9a block)
CC(=O)OC[C@@H]1O[C@H](C/C=N\O[C@@H](C)CN2CCCCc3nc(C)c(C)cc32)C=C[C@@H]1OC(C)=O	none (no result: G9a block, miR-21 reporter, JMJD2E inh, Lamin A splicing)
O=C1CC(NC23CC4CC(CC(C4)C2)C3)C(=O)N1c1ccc2c(c1)OCO2 (stereo not drawn)	ALDH1A1 block 11µM, G9a block inconclusive
O=C(NCc1ccccc1)C1=C[C@H](c2ccc(Br)cc2)C[C@H](OCc2ccc(CO)cc2)O1	ALDH1A1 block inconclusive (no result: Lamin A splicing)
O=C(NC1CC1)C1=C[C@H](c2c[nH]c3ccccc23)C[C@H](OCCCCO)O1	JMJD2E inh inconclusive (no result: ALDH1A1 block, Lamin A splicing)
Cn1c(C(=O)NCCN2CCc3ccccc3C2)cc2c(=O)n(C)c3ccccc3c21	ALDH1A1 block inconclusive, G9a block 44.7µM, JMJD2E inh inconclusive
CCN(CC)S(=O)(=O)c1ccc(NC(=S)NC(=O)CC(C)C)cc1	Lamin A splicing inconclusive
CCN(CC)S(=O)(=O)c1cccc(C(=O)N/N=C/c2cccc(O)c2O)c1	Sfp inh inconclusive, Lamin A splicing inconclusive
O=C(O)c1cccc(Cl)c1Cl	none (no result: G9a block, miR-21 reporter, Sfp inh, JMJD2E inh, Lamin A splicing)
CCCCNCCOc1ccccc1-c1ccccc1	G9a block inconclusive, JMJD2E inh inconclusive
O=C1COc2ccc(S(=O)(=O)Nc3cccc(Cl)c3)cc2N1	none (no result: ALDH1A1 block, JMJD2E inh, Lamin A splicing)
COC(=O)CC1C(=O)NCCN1C(=O)CSc1nnc(Nc2ccc(OC)cc2)s1 (stereo not drawn)	ALDH1A1 block 25.1µM
